Our source for the Potency values is PubChem BioAssay (Tox21).

A short description of test [1]: Nuclear factor erythroid 2-related factor 2/antioxidant responsive element (Nrf2/ARE) small molecule agonists: qHTS cell viability counter screen in human keratinocytes (AID 1919968; active means well fitted curve in the direction sought with a large enough effect in the repeat runs; an effect the other way counts as inactive or inconclusive; further: nearly all actives have a fitted effect of over 55% in size; further: potency means the concentration at half of the fitted maximal effect). In outline:
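Cytotoxicity was multiplexed with the Nrf2/ARE luciferase assay in the same wells. Stably transfected HaCaT keratinocytes were treated with test compounds for 23 h at 37 C. Cell viability was then measured by CellTiter-Fluor fluorescence.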

The target of test [2] is KiSS-1 receptor (Homo sapiens) (UniProt Q969F8). As to the kind of experiment: Human kisspeptin (KISS1R) small molecule agonists, calcium flux assay in KISS1R-HEK293 cells (AID 1920064; active means well fitted curve in the direction sought with a large enough effect in the repeat runs; an effect the other way counts as inactive or inconclusive; further: potency means the concentration at half of the fitted maximal effect). The method, boiled down:
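Agonist activity is monitored as intracellular calcium rise in engineered HEK293 cells carrying human KISS1R. Cells are dye-loaded for 1 h at 37 C before compound addition, and fluorescence is recorded for 3 min.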

Test [3] is described as follows: G protein-coupled receptor (GPCR) small molecule agonists, calcium flux assay: HEK293 wild type cell line counter screen (AID 1920065). Further: potency means the concentration at half of the fitted maximal effect. In outline:
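Seed cells, incubate 18 h (37 C, 5% CO2); add calcium dye, 1 h at 37 C; pin-transfer compounds, ATP control or DMSO; read fluorescence 480/540 nm each second for 3 min.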

The nature of test [4]: p53 small molecule agonists, cell-based qHTS assay with human liver microsomes (AID 1963577). The method, boiled down:
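Cells carrying a p53-responsive bla reporter were rested 5 h (37 C, 5% CO2) before compound transfer. Human liver microsomes plus NADPH, 0.5 mg/mL final apiece, supplied metabolism during the 16 h 37 C exposure.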

The nature of test [5]: p53 small molecule agonists, cell-based qHTS assay with rat liver microsomes (AID 1963578). In outline:
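Fluorescence from a beta-lactamase reporter under a p53 response element was measured after cells had been incubated 16 h at 37 C with test compound and rat liver microsomes plus NADPH (0.5 mg/mL final each).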

Test [6] in a line: p53 small molecule agonists, cell-based qHTS assay with human liver microsomes: qHTS cell viability counter screen (AID 1963579). Further: nearly all actives have a fitted effect of over 45% in size. Further: potency means the concentration at half of the fitted maximal effect. In outline: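 Seed p53RE-bla cells at 4,000 per well; incubate 5 h at 37 C; add compound, human liver microsomes and NADPH; incubate 16 h at 37 C; add CellTiter-Glo; after 30 min at room temperature, read luminescence.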
Test [7] can be described thus: p53 small molecule agonists, cell-based qHTS assay with rat liver microsomes: qHTS cell viability counter screen (AID 1963580). Further: nearly all actives have a fitted effect of over 45% in size. Further: potency means the concentration at half of the fitted maximal effect. The method, boiled down:
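After the beta-lactamase ratio was read, CellTiter-Glo was added to the same wells and luminescence measured at 30 min; cells had been treated 16 h at 37 C with compounds, rat liver microsomes and NADPH (0.5 mg/mL final each).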

Test [8] is described as follows: p53 small molecule agonists, cell-based qHTS assay: qHTS cell viability counter screen (AID 1963581). Further: nearly all actives have a fitted effect of over 45% in size. Further: potency means the concentration at half of the fitted maximal effect. In outline:
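Viability was counter-screened in parallel with the p53 agonist reporter by measuring intracellular ATP luminescence in the same HCT-116 p53RE-bla wells after 16 h compound treatment at 37 C.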

The target in test [9] is 5-hydroxytryptamine receptor 2A (Homo sapiens) (UniProt P28223). As to the kind of experiment: 5-hydroxytryptamine receptor 2A (HTR2A) small molecule antagonists, cell-based qHTS assay (AID 1963586). Further: nearly all actives have a fitted effect of over 45% in size. Further: potency means the concentration at half of the fitted maximal effect. The method, boiled down:
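CHO cells stably expressing human HTR2A were plated for 18 h at 37 C, then loaded with calcium dye for 1 h. Compounds were preincubated 5 min at room temperature before DOI (4 nM solution) was added. Kinetic fluorescence was read for 3 min.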

The target is the same in test [10]. The experiment in a line: 5-hydroxytryptamine receptor 2A (HTR2A) small molecule agonists, cell-based qHTS assay (AID 1963587). Further: nearly all actives have a fitted effect of over 30% in size. In outline:
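CHO cells stably expressing human HTR2A, plated 18 h, loaded with calcium dye 1 h at 37 C. Agonist mode: compounds added and intracellular calcium fluorescence recorded kinetically for 2 min at 1 sec intervals.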

For test [11], the target named is Muscarinic acetylcholine receptor M1 (Homo sapiens) (UniProt P11229). As to the kind of experiment: Cholinergic receptor muscarinic 1 (CHRM1) small molecule antagonists, cell-based qHTS assay (AID 1963588). Further: nearly all actives have a fitted effect of over 40% in size. Further: potency means the concentration at half of the fitted maximal effect. In outline: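 Compounds were tested at 15 concentrations in three independent runs. Dye-loaded CHRM1-CHO cells were exposed 5 min at room temperature before stimulation by acetylcholine added at 50nM. Intracellular calcium was read kinetically on FDSS for 3 min.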

Test [12] has the same target. The experiment in a line: Cholinergic receptor muscarinic 1 (CHRM1) small molecule agonists, cell-based qHTS assay (AID 1963589). Further: nearly all actives have a fitted effect of over 35% in size. Further: potency means the concentration at half of the fitted maximal effect. In outline: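 Cells were plated and incubated 18 h at 37 C/5% CO2, loaded with calcium dye for 1 h at 37 C, then treated with compounds in DMSO. Fluorescence was recorded kinetically at 1 sec intervals.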
Test [13] can be described thus: cAMP Responsive Elements (CRE) small molecule agonists, cell-based qHTS assay (AID 1963590). The method, boiled down:
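Cells carrying a CRE-driven beta-lactamase reporter (HEK 293T) are seeded, incubated overnight (18 h), and treated with test compounds for 3 h at 37 C; reporter activity is then detected with a FRET substrate after 2 h at room temperature.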

In test [14] the target is Beta-2 adrenergic receptor (Homo sapiens) (UniProt P07550). The experiment in a line: Adrenergic beta2 receptor (ADRB2) small molecule agonists, cell-based qHTS assay (AID 1963593).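 Further: CHO cells stably overexpressing human ADRB2.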 In outline: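 CHO cells stably over-expressing ADRB2 were plated overnight at 37C, then dosed with compounds plus a stimulation mix containing 100uM IBMX and 25uM Ro-20-1724 for 0.5hr at room temperature. cAMP was measured by HTRF competition, 1hr.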

Test [15] deals with D(2) dopamine receptor (Homo sapiens) (UniProt P14416). The experiment in a line: Dopamine D2 receptor (DRD2) small molecule agonists, cell-based qHTS assay (AID 1963594). Further: nearly all actives have a fitted effect of over 35% in size. The method, boiled down: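 HEK293 cells stably expressing human DRD2, pre-treated with PDE inhibitor Ro20-1724 (0.1 mM final) and compound 10 min at room temperature, then stimulated with NKH477 (200nM […]) for 30 min. cAMP read by HTRF (665/620 nm).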

Test [16] has the same target. As to the kind of experiment: Dopamine D2 receptor (DRD2) small molecule antagonists, cell-based qHTS assay (AID 1963595; active means well fitted inhibition curve with a large enough effect in the signal ratio in the repeat runs, with a control signal flat; the % refers to the signal ratio; further: potency means the concentration at half of the fitted maximal effect). The method, boiled down:
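HEK293 cells stably expressing DRD2, preincubated with 0.1 mM Ro20-1724 and compounds 10 min, were stimulated with 200 nM NKH477 plus 12 nM quinpirole for 30 min at room temperature; cAMP measured by HTRF (665/620 nm).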

Test [17] can be described thus: p53 small molecule agonists, cell-based qHTS assay (AID 1963582; active means well fitted activation curve with a large enough effect in the signal ratio in the repeat runs, not every such curve was filed as active; the % refers to the signal ratio). The method, boiled down:
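Cells carrying a p53-responsive bla reporter are treated with test compounds for 16 h at 37 C; beta-lactamase activity is then detected with LiveBLAzer B/G FRET substrate after 2 h at room temperature.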

Test [18] can be described thus: cAMP Responsive Elements (CRE) small molecule antagonists, cell-based qHTS assay (AID 1963591; active means well fitted inhibition curve with a large enough effect in the signal ratio in the repeat runs, not every such curve was filed as active; the % refers to the signal ratio). The method, boiled down: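 Cells (CRE-bla HEK 293T, DMEM with 10% dialyzed FBS and 25 mM HEPES) are seeded and incubated 18 h. Compounds are added with NKH477 agonist at 0.25 uM final for 3 h, then FRET substrate for 2 h.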
The target of test [19] is Beta-2 adrenergic receptor (Homo sapiens) (UniProt P07550). The experiment in a line: Adrenergic beta2 receptor (ADRB2) small molecule antagonists, cell-based qHTS assay (AID 1963592). Further: nearly all actives have a fitted effect of over 50% in size. Further: potency means the concentration at half of the fitted maximal effect. The method, boiled down: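 Assay format: CHO-ADRB2 cells, 18-20hr seeding at 37C/5% CO2, then compound plus 1nM isoproterenol agonist mix for 0.5hr RT. Homogeneous time-resolved fluorescence cAMP detection after 1hr, expressed as 665/615 nm ratio.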

Several values for one entry are separate records, joined by “and”; a condition that tells them apart may be missing. Equal values may be shown once. Inconclusive results are not listed. A structure can be active in one record and inactive in another. Activity calls are given as the source filed them. Unless noted, the call rests on the fitted dose curve.

Sequence of KiSS-1 receptor (Homo sapiens) (Q969F8 whole entry, looked up): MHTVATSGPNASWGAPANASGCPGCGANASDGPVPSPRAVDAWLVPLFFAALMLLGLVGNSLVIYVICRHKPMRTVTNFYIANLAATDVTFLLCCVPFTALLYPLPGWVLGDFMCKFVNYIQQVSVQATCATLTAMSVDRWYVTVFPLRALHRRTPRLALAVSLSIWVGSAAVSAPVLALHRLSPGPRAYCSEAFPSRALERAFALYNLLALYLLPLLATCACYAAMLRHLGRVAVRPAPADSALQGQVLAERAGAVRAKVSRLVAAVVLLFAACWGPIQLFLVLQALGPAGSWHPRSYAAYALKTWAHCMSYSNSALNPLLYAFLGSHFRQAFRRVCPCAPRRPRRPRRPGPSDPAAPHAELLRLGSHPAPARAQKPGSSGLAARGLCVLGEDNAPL
Sequence of D(2) dopamine receptor (Homo sapiens) (P14416 whole entry, looked up): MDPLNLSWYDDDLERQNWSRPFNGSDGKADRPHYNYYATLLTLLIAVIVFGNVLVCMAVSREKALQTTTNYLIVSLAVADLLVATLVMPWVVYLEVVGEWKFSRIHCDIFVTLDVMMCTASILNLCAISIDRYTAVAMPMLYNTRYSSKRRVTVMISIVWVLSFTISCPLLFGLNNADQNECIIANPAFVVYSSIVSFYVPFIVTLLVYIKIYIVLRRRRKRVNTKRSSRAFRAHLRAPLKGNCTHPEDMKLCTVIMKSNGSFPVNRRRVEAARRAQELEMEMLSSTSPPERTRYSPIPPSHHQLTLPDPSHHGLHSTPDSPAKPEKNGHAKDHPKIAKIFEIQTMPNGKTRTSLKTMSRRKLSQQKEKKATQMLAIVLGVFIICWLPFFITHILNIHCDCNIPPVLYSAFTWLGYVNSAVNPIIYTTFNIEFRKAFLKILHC
Sequence of Muscarinic acetylcholine receptor M1 (Homo sapiens) (P11229 whole entry, looked up): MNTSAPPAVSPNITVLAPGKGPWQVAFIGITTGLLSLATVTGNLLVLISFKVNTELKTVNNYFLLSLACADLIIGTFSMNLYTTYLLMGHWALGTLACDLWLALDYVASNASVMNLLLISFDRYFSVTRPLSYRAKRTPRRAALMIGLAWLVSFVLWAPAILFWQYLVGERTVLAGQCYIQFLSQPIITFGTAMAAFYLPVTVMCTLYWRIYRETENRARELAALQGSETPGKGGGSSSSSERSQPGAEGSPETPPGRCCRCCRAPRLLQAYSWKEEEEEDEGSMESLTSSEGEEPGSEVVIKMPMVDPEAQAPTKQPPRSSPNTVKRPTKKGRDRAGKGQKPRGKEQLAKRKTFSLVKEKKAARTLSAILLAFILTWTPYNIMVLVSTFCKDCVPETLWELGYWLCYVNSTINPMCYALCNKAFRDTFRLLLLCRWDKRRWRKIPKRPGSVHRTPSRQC
Sequence of Beta-2 adrenergic receptor (Homo sapiens) (P07550 whole entry, looked up): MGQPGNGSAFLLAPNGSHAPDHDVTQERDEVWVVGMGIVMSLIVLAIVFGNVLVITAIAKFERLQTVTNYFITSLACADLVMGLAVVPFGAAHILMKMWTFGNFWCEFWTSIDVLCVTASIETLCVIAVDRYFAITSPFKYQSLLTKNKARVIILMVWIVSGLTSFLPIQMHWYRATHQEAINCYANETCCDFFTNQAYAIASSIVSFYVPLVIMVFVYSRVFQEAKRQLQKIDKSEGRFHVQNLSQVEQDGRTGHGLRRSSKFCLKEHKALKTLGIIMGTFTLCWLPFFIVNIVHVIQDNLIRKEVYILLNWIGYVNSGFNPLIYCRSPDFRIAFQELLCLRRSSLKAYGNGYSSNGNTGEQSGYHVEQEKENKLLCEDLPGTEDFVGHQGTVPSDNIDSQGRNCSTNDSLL
Sequence of 5-hydroxytryptamine receptor 2A (Homo sapiens) (P28223 whole entry, looked up): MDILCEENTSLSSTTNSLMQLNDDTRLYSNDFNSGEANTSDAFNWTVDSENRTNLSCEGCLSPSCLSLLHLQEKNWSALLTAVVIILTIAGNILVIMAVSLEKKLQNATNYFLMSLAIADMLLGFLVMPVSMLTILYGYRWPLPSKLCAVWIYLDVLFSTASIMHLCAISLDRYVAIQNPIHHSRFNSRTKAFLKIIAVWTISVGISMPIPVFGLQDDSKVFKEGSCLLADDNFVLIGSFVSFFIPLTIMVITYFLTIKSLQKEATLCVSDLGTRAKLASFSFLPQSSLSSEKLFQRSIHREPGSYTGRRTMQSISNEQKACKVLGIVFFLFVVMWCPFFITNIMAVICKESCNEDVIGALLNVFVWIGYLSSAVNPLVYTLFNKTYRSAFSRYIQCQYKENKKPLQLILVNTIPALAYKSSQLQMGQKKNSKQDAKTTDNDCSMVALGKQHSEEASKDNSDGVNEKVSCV

Consider `CC(C)OC(=O)Nc1cccc(Cl)c1`, for which the Potency result in test [1], in test [2], in test [3], in test [4], in test [5] and in [6] was “inactive” each time. For the same compound, the Potency result in test [7], in test [8], in test [9], in test [10], in [11] and in [12] was “inactive” each time. Besides, the Potency entry in test [13], in test [14], in test [15] and in test [16] was “inactive” each time.
Consider `CCC[CH2][Sn]([Cl])([Cl])[Cl]`, for which the Potency entry in test [1], in test [2], in test [3], in test [4], in [5] and in test [7] was “inactive” throughout. The Potency entry in test [8], in [17], in test [9], in [10], in test [11] and in test [12] was “inactive” each time. For the same compound, the Potency result in test [13], in [18], in test [19], in test [15] and in test [16] was “inactive” throughout.
As to `CCC[CH2][Sn]([Cl])([CH2]CCC)[CH2]CCC`, the Potency in [1] is 244 nM (active) and 486 nM (active); in [2] it was 43.6 µM (active); in [3], 34.7 µM (active); in test [6] it was 6.48 µM (active) and 5.76 µM (active); in [7] it was 4.09 µM (active) and 4.08 µM (active); in test [8] it was 1.29 µM (active) and inactive. The Potency in test [9] is 18.8 µM (active); in test [11] it was 16.8 µM (active); in test [12], 21.9 µM (active) and 38.9 µM (active); in [19], 1.09 µM (active) and 1.37 µM (active); in test [16], 15.4 µM (active) and 19.3 µM (active). Also, the Potency entry in [4] and in test [5] was “inactive” each time.
`N#CS`: the Potency entry in test [1], in test [2], in test [3], in [4], in test [5] and in [6] was “inactive” throughout. Moreover, the Potency entry in [7], in test [8], in test [17], in [9], in test [10] and in test [11] was “inactive” in each case. Also, the Potency entry in test [12], in test [13], in test [18], in test [19], in test [14] and in [15] was “inactive” throughout. Also, the Potency result in [16] is “inactive”.
In the case of `Oc1ccc(Cl)cc1`, the Potency result in test [1], in test [2], in [3], in test [4], in [6] and in test [7] was “inactive” each time. The Potency entry in [8], in test [17], in test [9], in test [10], in [11] and in test [12] was “inactive” each time. The Potency result in [13], in [18], in test [19], in test [14], in test [15] and in test [16] was “inactive” throughout.
As to `CC1COC2(c3ccccc3Cl)c3cc(Cl)ccc3NC(=O)CN12` (stereo not drawn), the Potency result in [1], in test [2], in test [3], in test [4], in test [5] and in test [7] was “inactive” throughout. Also, the Potency result in test [8], in [9], in [10], in [11], in test [12] and in test [13] was “inactive” each time. The Potency entry in test [18], in [19], in test [14] and in [16] was “inactive” each time.
`BrC(Br)Br`: the Potency result in test [1], in test [2], in test [3], in test [4], in [5] and in test [6] was “inactive” each time. Moreover, the Potency result in [7], in test [8], in test [17], in test [9], in test [10] and in test [11] was “inactive” throughout. Moreover, the Potency result in test [12], in test [13], in test [18], in [19], in test [14] and in [15] was “inactive” throughout. Besides, the Potency entry in test [16] was “inactive”.
